Results filed as inconclusive are left out. A call without a number means that no potency is given here. Activity calls are given as the source filed them. Unless noted, the call rests on the fitted dose curve; in most records, active means well fitted curve in the direction sought with a large enough effect in the repeat runs; inconclusive means weak or mixed curves; inactive means no such curve, though single readings can be large; an effect the other way counts as inactive or inconclusive.
Legend:
[1] = qHTS assay for small molecules that induce genotoxicity in human embryonic kidney cells expressing luciferase-tagged ATAD5 (AID 651632); further: nearly all actives have a fitted effect of over 15% in size; further: potency means the concentration at half of the fitted maximal effect
Outline: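 Quantitative HTS in HEK293T expressing luciferase-tagged ATAD5, whose levels rise upon DNA damage. Exposure ran 16 hr at 37C and 5% CO2, with luminescence read 30 min after Amplite addition at room temperature.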

[2] = qHTS assay for small molecule agonists of the p53 signaling pathway - cell viability (AID 651633; calls by dose curve; further: nearly all actives have a fitted effect of over 30% in size; further: potency means the concentration at half of the fitted maximal effect)
Outline: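 p53RE-bla cells were treated with compound for 16 hours at 37 C. Cytotoxicity was then measured as CellTiter-Glo luminescence after 30 min at room temperature.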

[3] = qHTS assay for small molecules that induce genotoxicity in human embryonic kidney cells expressing luciferase-tagged ATAD5 - cell viability (AID 651634; calls by dose curve; further: nearly all actives have a fitted effect of over 25% in size; further: potency means the concentration at half of the fitted maximal effect)
Outline: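 After 15.5 hr incubation with compound at 37C, 5% CO2, HEK293T ATAD5-luciferase cells received CellTiter-Fluor reagent; fluorescence intensity was quantified following 30 min at 37C.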

[4] = qHTS assay for small molecule disruptors of the mitochondrial membrane potential - cell viability (AID 720634; calls by dose curve; further: nearly all actives have a fitted effect of over 20% in size; further: potency means the concentration at half of the fitted maximal effect)
Outline: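 ATP-based luminescent viability readout (CellTiter-Glo, 30 min, room temperature) in HepG2 cells multiplexed with the m-MPI membrane potential dye; compound exposure lasted 1 hr at 37 C.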

[5] = qHTS assay for small molecule disruptors of the mitochondrial membrane potential (AID 720635); further: potency means the concentration at half of the fitted maximal effect
Outline: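 HepG2 cells exposed to compound 1 hr at 37C, then Mito-MPS dye 30 min. Ratio read of aggregate (540/590 nm) versus monomer (490/535 nm) fluorescence.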

[6] = qHTS assay to test for compound auto fluorescence at 590 nm (red) in HepG2 cells (AID 720674)
Outline: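 HepG2 cells, 2,000 per well in MEM with 10% FBS, attached overnight at 37 C, then got 23 nL compound or DMSO. After 1 hr at 37 C, 5% CO2, red fluorescence was read at 540/590 nm against Rose Bengal sodium as reference.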

[7] = qHTS assay to test for compound auto fluorescence at 535 nm (green) in HepG2 cells (AID 720675)
[8] = qHTS assay to test for compound auto fluorescence at 460 nm (blue) in HEK293 cells (AID 720678)
Outline: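 HEK293, 2,000 cells/well, 10% dialyzed FBS; attach 4-5 hr 37C; pin compound or DMSO; o/n 37C/5% CO2; fluorescence 405/460 nm; triamterene-equivalent units.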

[9] = qHTS assay to test for compound auto fluorescence at 590 nm (red) in HEK293 cells (AID 720679)
Outline: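 Intensity at 540nm excitation and 590nm emission is reported as Rose Bengal sodium-equivalent autofluorescence. Measurements followed overnight exposure (37C, 5% CO2) of HEK293 cells, 2,000 per well, to 23 nL compound.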

[10] = qHTS assay to test for compound auto fluorescence at 535 nm (green) in HEK293 cells (AID 720680)
[11] = qHTS assay to test for compound auto fluorescence at 460 nm (blue) in HEK293 cell free culture (AID 720681)
Outline: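 Compounds were added to cell-free DMEM with 10% FBS and fluorescence read directly. The blue channel used 405 nm excitation and 460 nm emission, with triamterene as the reference fluorophore.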

[12] = qHTS assay to test for compound auto fluorescence at 535 nm (green) in HEK293 cell free culture (AID 720682)
Outline: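 Steps: dispense DMEM/10% FBS into empty wells; pin in compound or DMSO; measure fluorescence at 485/535 nm. Values are fluorescein equivalents.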

[13] = qHTS assay to test for compound auto fluorescence at 590 nm (red) in HEK293 cell free culture (AID 720683)
Outline: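 Cell-free wells of DMEM with 10% FBS received compound, and intrinsic fluorescence was read at excitation/emission 540/590 nm. Values expressed as equivalence to Rose Bengal sodium.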

[14] = qHTS assay to test for compound auto fluorescence at 590 nm (red) in HepG2 cell free culture (AID 720684)
Outline: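 Auto fluorescence equivalency versus Rose Bengal sodium, red channel Ex/Em 540/590 nm; compounds in cell-free MEM/10% FBS; DMSO vehicle control.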

[15] = qHTS assay to test for compound auto fluorescence at 460 nm (blue) in HepG2 cell free culture (AID 720685)
Outline: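 Cell-free plates of MEM plus 10% FBS received 23 nL compound or DMSO vehicle; blue-channel (405/460 nm) intensity scored against triamterene as reference fluorophore.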

[16] = qHTS assay to test for compound auto fluorescence at 460 nm (blue) in HepG2 cells (AID 720687)
Outline: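 HepG2 cells in MEM with 10% FBS, attached overnight at 37 C, were exposed to compound or DMSO for 1 hr at 37 C, 5% CO2. Blue fluorescence was read at 405/460 nm, with triamterene as reference fluorophore.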

[17] = target: Glucocorticoid receptor (Homo sapiens) (UniProt P04150); experiment: qHTS assay to identify small molecule agonists of the glucocorticoid receptor (GR) signaling pathway (AID 720691; active means well fitted activation curve with a large enough effect in the signal ratio in the repeat runs, not every such curve was filed as active; the % refers to the signal ratio); conditions: GR-bla HeLa, beta-lactamase reporter ratio, 18 h; activation: at 62.4 µM (top of the series)
Outline: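 Cells: GR-bla HeLa, endogenous GR with stably integrated GRE-beta-lactamase reporter. Treatment 18 h, 37 C, compounds delivered in DMSO. Detection via LiveBLAzer B/G FRET substrate, 2 h RT, fluorescence intensity.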

[18] = qHTS assay to test for compound auto fluorescence at 535 nm (green) in HepG2 cell free culture (AID 720686)
[19] = target: Glucocorticoid receptor (Homo sapiens) (UniProt P04150); experiment: qHTS assay to identify small molecule antagonists of the glucocorticoid receptor (GR) signaling pathway (AID 720692; active means well fitted inhibition curve with a large enough effect in the signal ratio in the repeat runs, not every such curve was filed as active; the % refers to the signal ratio)
Outline: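 Quantitative HTS in antagonist format: HeLa cells expressing endogenous GR and a stably integrated GRE-bla reporter, stimulated with 5 nM dexamethasone (final) alongside test compounds for 18 h.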

Glucocorticoid receptor (Homo sapiens), sequence (P04150 whole entry, looked up): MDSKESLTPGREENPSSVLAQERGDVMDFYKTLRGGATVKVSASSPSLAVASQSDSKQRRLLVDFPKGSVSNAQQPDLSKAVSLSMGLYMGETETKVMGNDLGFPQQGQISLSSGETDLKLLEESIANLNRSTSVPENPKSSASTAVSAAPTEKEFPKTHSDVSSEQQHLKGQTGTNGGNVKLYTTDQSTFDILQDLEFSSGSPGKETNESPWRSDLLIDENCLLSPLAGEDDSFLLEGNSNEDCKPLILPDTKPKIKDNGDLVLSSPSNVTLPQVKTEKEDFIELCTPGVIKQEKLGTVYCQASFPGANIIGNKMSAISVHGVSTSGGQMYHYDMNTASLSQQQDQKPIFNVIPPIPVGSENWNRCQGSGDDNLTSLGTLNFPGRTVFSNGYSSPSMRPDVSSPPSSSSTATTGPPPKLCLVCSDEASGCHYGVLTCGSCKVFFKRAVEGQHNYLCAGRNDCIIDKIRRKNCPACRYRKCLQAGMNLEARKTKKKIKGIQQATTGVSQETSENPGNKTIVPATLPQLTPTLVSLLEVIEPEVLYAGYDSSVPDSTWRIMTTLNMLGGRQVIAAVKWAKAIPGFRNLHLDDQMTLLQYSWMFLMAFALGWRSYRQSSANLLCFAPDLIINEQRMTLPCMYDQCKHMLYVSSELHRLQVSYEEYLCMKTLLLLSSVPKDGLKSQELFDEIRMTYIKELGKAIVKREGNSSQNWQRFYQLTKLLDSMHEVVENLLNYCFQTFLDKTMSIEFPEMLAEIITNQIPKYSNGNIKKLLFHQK

| Structure (SMILES) | Potency [1] | Potency [2] | Potency [3] | Potency [4] | Potency [5] | outcome [6] | Potency [7] | Potency [8] | outcome [9] | outcome [10] | Potency [11] | outcome [12] | outcome [13] | outcome [14] | Potency [15] | Potency [16] | Potency [17] | Potency [18] | Potency [19] |
| --- | --- | --- | --- | --- | --- | --- | --- | --- | --- | --- | --- | --- | --- | --- | --- | --- | --- | --- | --- |
| C[C@H]1O[C@@H](O[C@H]2CC[C@@]3(C)[C@H](CC[C@@H]4[C@@H]3C[C@@H](O)[C@]3(C)[C@@H](C5=CC(=O)OC5)CC[C@]43O)C2)C[C@H](O)[C@@H]1O[C@H]1C[C@H](O)[C@H](O[C@H]2C[C@H](O)[C@H](O[C@@H]3O[C@H](CO)[C@@H](O)[C@H](O)[C@H]3O)[C@@H](C)O2)[C@@H](C)O1 | inactive | 168 nM (active) | 531 nM (active) | inactive | 1.68 µM (active) | inactive | inactive | inactive | inactive | inactive | inactive | inactive | inactive | inactive | inactive | inactive | inactive |  |  |
| O=C(O)c1cc(O)c2c(c1)[C@H]([C@H]1c3cc(C(=O)O)cc(O)c3C(=O)c3c(O[C@@H]4O[C@H](CO)[C@@H](O)[C@H](O)[C@H]4O)cccc31)c1cccc(O[C@@H]3O[C@H](CO)[C@@H](O)[C@H](O)[C@H]3O)c1C2=O | inactive | inactive | inactive | inactive | inactive | inactive | inactive | inactive | inactive | inactive | inactive | inactive | inactive | inactive | inactive | inactive | inactive | inactive | inactive |
| CC(C)c1ccc2sc3ccccc3c(=O)c2c1 | 4.33 µM (active) | inactive | inactive | 34.4 µM (active) | 48.6 µM (active) | inactive | inactive |  | inactive |  |  | inactive | inactive | inactive |  |  | inactive | inactive | inactive |
| O=P(O)(O)C(O)(Cn1ccnc1)P(=O)(O)O | inactive | inactive | inactive | inactive | inactive | inactive | inactive | inactive | inactive | inactive | inactive | inactive | inactive | inactive | inactive | inactive | inactive | inactive |  |
| C[N+]1(CCCCC[N+]2(C)CCCC2)CCCC1 | inactive | inactive | inactive | inactive | inactive | inactive | inactive | inactive | inactive | inactive | inactive |  | inactive | inactive | inactive | inactive | inactive |  | inactive |
| C[N+](C)(C)CCOP(=O)(O)OP(=O)([O-])OC[C@H]1O[C@@H](n2ccc(N)nc2=O)[C@H](O)[C@@H]1O | inactive | inactive | inactive | inactive | inactive | inactive | inactive | inactive | inactive | inactive | inactive | inactive | inactive | inactive | inactive | inactive | inactive | inactive | inactive |
| C=CC[N+]1([C@H]2C[C@H]3[C@@H]4CC[C@H]5C[C@H](O)[C@@H](N6CCOCC6)C[C@]5(C)[C@H]4CC[C@]3(C)[C@H]2OC(C)=O)CCCC1 | inactive | inactive | inactive | inactive | inactive | inactive | inactive | inactive | inactive | inactive | inactive | inactive | inactive | inactive | inactive | inactive | inactive | inactive |  |

Reference: PubChem BioAssay (Tox21)
